# From ChEMBL document CHEMBL3988442, “University of Dundee, Small-Polar-MMV Screening Library” (2021)
# Among all 48,000 compounds or so, about 13,000 (27%) showed an effect of 50% or more. This is one part of the list.
# Test system: Wolbachia pipientis
# Test: Anti-Wolbachia Cell-Based Screen
# Format: functional
# Design: scale not given: in the data most compounds retested in dose-response had high values
# Conditions: 5 µM
row,Compound,Percent Effect
1,Cc1noc(C)c1CN1CCC2(CC1)C(c1cnn(C)c1)CC(=O)N2C.O=C(O)C(F)(F)F (stereo not drawn),113.4%
2,CC(C)(C)c1ncc2c(n1)CN(C(=O)c1ccc(-c3nc[nH]n3)cc1)C2,-2.467%
3,O=C(c1ccccc1)N1CC[C@H]2C[C@@H](c3nnc(C4CC4)o3)O[C@@H]2C1,70.82%
4,O=C(N1CC(c2cccnc2)C1)C1(c2ccc(F)cc2)CCOCC1,1.587%
5,CCN1CCN(S(=O)(=O)c2ncn(C)c2Cl)CC1,25.01%
6,CC(=O)Nn1c(C)cc(CN2CCCN(Cc3ccncc3)CC2)c1C,19.43%
7,CC(C)(CNC(=O)Nc1nccs1)N1CCOCC1,-4.16%
8,Cc1nnc(N2CCOC(C)(C(=O)NC3CCCC3)C2)c2ccccc12 (stereo not drawn),100.6%
9,CC(=O)Nn1c(C)cc(CN2CCC(c3ccncc3)CC2)c1C,-4.141%
10,Nc1nc2c(c(N3CCCC(c4nnc5ccccn45)C3)n1)CCNC2 (stereo not drawn),-10.49%
11,Cc1noc(C)c1C(C)NC(=O)N1CCC(NC(=O)c2ccsc2)CC1 (stereo not drawn),-3.825%
12,Cc1nn(C)c(C)c1-c1nccnc1CC1CCNCC1,110.6%
13,CN(CC(=O)N(C)C1CCCCC1)C1CCc2ccccc21 (stereo not drawn),-4.106%
14,Cc1nc[nH]c1C(=O)N1CCCC2(CN(C)C(=O)O2)C1 (stereo not drawn),-29.59%
15,CCC(C(=O)NCc1ccncc1)N(c1ccccc1)S(C)(=O)=O (stereo not drawn),-24.56%
16,CC(=O)N1CC[C@H]2[C@H](C[C@@H](Cn3cncn3)N2c2nccs2)C1.O=C(O)C(F)(F)F,4.075%
17,CCOCc1nc(-c2cccc(OC)c2OC)n(C2CCN(C)CC2)n1,115.7%
18,OCC1(CC2CC2)CCCN(Cc2cnc(C3CCCCC3)nc2)C1 (stereo not drawn),-2.459%
19,O=C(NCC(O)c1cccc(O)c1)C1CCN(C2CCCCC2)CC1 (stereo not drawn),-14.15%
20,CN1CCOC(C)(C(=O)Nc2nccs2)C1 (stereo not drawn),89.7%
21,Cc1cccc(COCC2c3nnn(C)c3CCN2Cc2ccoc2)n1.O=C(O)C(F)(F)F.O=C(O)C(F)(F)F (stereo not drawn),-0.8413%
22,CNS(=O)(=O)c1cccc(CNC(=O)c2c(C)oc(C)c2C)c1,20.61%
23,COCCN1C[C@H]2CC[C@@]3(N=C(C)N(CC4CC4)C3=O)[C@H]2C1.O=C(O)C(F)(F)F,-0.9614%
24,O=C(COCC(F)(F)C(F)F)N1CCC(c2ncc[nH]2)CC1,-1.399%

row,Compound,Percent Effect
1,COC(=O)C(C)Sc1nnnn1C1CCOCC1 (stereo not drawn),-41.77%
2,CC(Cn1ccnc1)NS(=O)(=O)c1ccc(F)c(Cl)c1 (stereo not drawn),-9.501%
3,CC(=O)N1CCCN(S(=O)(=O)c2cc3ccccc3o2)CC1,-15.12%
4,CCOCC1CN(CCc2ccccc2)Cc2c1cnn2C (stereo not drawn),9.007%
5,CC(C)(C)c1nc(CN(Cc2cccs2)C2CCS(=O)(=O)C2)cs1 (stereo not drawn),26.63%
6,Cn1cc(CN2CCCN(C(=O)c3cn4ccccc4n3)CC2)cn1,23.55%
7,CCOC(=O)CNC(=O)c1cccnc1Sc1cc(OC)ccc1OC,162.1%
8,COc1c(CNCc2ccc(Cn3cccn3)cc2)c(C)nn1C,-21.67%
9,CN1CCN(C2CCN(CCOc3ccc(Cl)cc3)CC2)C1=O,110.5%
10,COc1ccc(CNc2cc(-c3nc(C)no3)ccn2)c(OC)c1,-6.518%
11,CCN(CC)CCn1cnc(-c2ccccc2)c1-c1cnn(CC)c1,8.592%
12,Cn1ccnc1C1(O)CCCN(Cc2ccncc2)CC1 (stereo not drawn),94.34%
13,O=C(c1ccnnc1)N1CCO[C@H]2[C@@H](OCc3cccnc3)CC[C@@H]21,-4.529%
14,Cn1ncc2c1CN(Cc1cccnc1)CC2COCC1CC1.O=C(O)C(F)(F)F.O=C(O)C(F)(F)F.O=C(O)C(F)(F)F (stereo not drawn),2.893%
15,c1cncc(OCc2noc3c2CN(Cc2ccoc2)CC3)c1,7.434%
16,O=C1CC(c2cccnc2)c2c(c(C(=O)O)cn2-c2ccccc2)N1 (stereo not drawn),6.777%
17,CC1CCCCN1C(=O)c1ccc(Br)s1 (stereo not drawn),10.55%
18,Cc1[nH]c2c(F)cccc2c1CC(=O)NCCCNc1cccnc1,12%
19,Cc1ccccc1C1CCCN(C(=O)c2c[nH]c(=O)c(Cl)c2)C1 (stereo not drawn),0.979%
20,O=C(O)C(F)(F)F.c1ccc(-c2ccc3nc(C4CCN(CC5CC5)CC4)nn3c2)cc1,21.53%
21,FC(F)(F)c1ccccc1CN1CCOC[C@H](Oc2cccnc2)C1,-13.87%
22,CCN(CC)Cc1nc2c(o1)CN(C(=O)c1ccc3ncccc3c1)C2,-8.46%
23,CCc1noc(CN(CC(=O)N2CCCCC2)c2cccc(C)c2)n1,13.21%
24,CCC(C)c1csc(NC(=O)Cc2csc(-c3nnc[nH]3)n2)n1 (stereo not drawn),-13.2%

row,Compound,Percent Effect
1,O=C(C1CCOCC1)N1CC[C@H]2C[C@@H](c3ccncn3)O[C@@H]2C1,-5.284%
2,Cl.Cl.O=C(CN1CCN(CC(O)C2CC2)CC1)NCc1ccccc1 (stereo not drawn),118.5%
3,CCN(CC)CCCC(C)NC(=O)c1cccnc1-n1cccn1 (stereo not drawn),-4.775%
4,CC(C)N(Cc1cnn(C)c1)CC1CCCN(S(C)(=O)=O)C1 (stereo not drawn),7.104%
5,O=C(CN1C(=O)CCC1=O)N1CCC(CSCc2ccco2)CC1,-7.09%
6,COc1cc(CNCCc2cnn(C)c2)cc2c1OCCO2,-13.22%
7,CC(C(=O)NCC1(c2cccc(Br)c2)CCC1)S(C)(=O)=O (stereo not drawn),-10.98%
8,CCCn1cc(NC(=O)Nc2ccc(F)c(C(=O)NC)c2)cn1,109.9%
9,CCc1nc2n(n1)CC(NCc1ccnc(-c3ccccc3)n1)CC2 (stereo not drawn),7.748%
10,COc1cc(N2CCC3(CC2)C(c2ccncc2)CC(=O)N3C)ncn1 (stereo not drawn),16.73%
11,CCCn1ccnc1CN1C[C@@H](CN2CCCCC2)[C@@H](CO)C1,-0.9532%
12,CCC(C(=O)NCC1CCN(c2cnn(C)c(=O)c2)CC1)n1cccn1 (stereo not drawn),4.446%
13,CC(C)NC(=O)NC[C@H]1OC[C@@H](NCc2ccc(F)cc2)[C@@H]1O,8.979%
14,CCOC(=O)N1CCC(OC)c2ccccc2N(CC(=O)NC)C(=O)C1 (stereo not drawn),117.4%
15,CN1CCO[C@@H]2CN(S(=O)(=O)c3cccs3)CC[C@@H]2C1.O=C(O)C(F)(F)F,99.53%
16,COCc1ccc(C(=O)N2CCC(c3nccn3CC3CC3)CC2)o1,-37.93%
17,CCCS(=O)(=O)N1C[C@@H](c2nc(C)no2)C[C@H]2OCC[C@H]21,120.5%
18,CCOc1ccc(OC2CCCN(c3cnn(C)c3)C2=O)cc1 (stereo not drawn),7.424%
19,O=C(NCC1CCOCC1)[C@H]1C[C@@H]2CCN(Cc3ccncc3)C[C@@H]2O1.O=C(O)C(F)(F)F.O=C(O)C(F)(F)F,7.253%
20,CS(=O)(=O)N1CCC(c2cnc(-c3cn[nH]c3)cn2)CC1,122.9581%
21,c1cc(C2CCCN2CC2CC2)n[nH]1 (stereo not drawn),189.2%
22,Cc1nn(C)cc1-c1nn2c(C(F)(F)F)nnc2s1,115.5%
23,COCCN1CCOCC12CCN(Cc1ccn(C)n1)CC2.O=C(O)C(F)(F)F.O=C(O)C(F)(F)F,-14.13%
24,COc1cccc(CN2CCc3nc(C(=O)NCC(C)C)sc3CC2)c1.O=C(O)C(F)(F)F,3.655%

row,Compound,Percent Effect
1,CC(=O)c1c(C)nn(CC(=O)Nc2ccc(Br)cc2)c1C,-0.7117%
2,CS(=O)(=O)N1Cc2nccn2CC(CN2CCCC2)C1 (stereo not drawn),-0.3251%
3,COc1c(CNC2CCN(CC(=O)NC3CC3)CC2)c(C)nn1C,-12.1%
4,CN1CCOC(CN(C(=O)CCc2ccco2)c2nccs2)C1 (stereo not drawn),89.12%
5,C/C=C(\C)CN1CCC2(CCC(=O)N2OCc2ccccc2F)CC1,2.227%
6,COc1ccc(OC)c(C(C)NC(=O)Nc2nnc(C)s2)c1 (stereo not drawn),-19.71%
7,N#Cc1cccc(CS(=O)(=O)NC(Cc2ccccc2)C(N)=O)c1 (stereo not drawn),-5.324%
8,CN(c1cccnn1)[C@@H]1CC[C@@H]2CN(Cc3ccccc3C(=O)O)C[C@@H]21,106.4%
9,Cc1cc(C(=O)N[C@H]2CC[C@@]3(CCC(=O)N3C)CC2)no1,-27.57%
10,CN(C)CCCC(=O)N1C[C@H]2CC[C@@H]1CN(Cc1ccccc1)C2,-3.863%
11,COCCC(=O)Nc1nccn1Cc1ccc(Br)cc1,-0.6439%
12,COC(=O)C1CCCN1C(=O)c1cc(CC(C)C)no1 (stereo not drawn),-6%
13,CC(C)C1=NOC2(CCN(Cc3c[nH]c4ccccc34)CC2)C1,126.9%
14,CC(C)c1nc2c(n1C)CCN(CC(=O)Nc1nccs1)C2,-1.818%
15,CCc1c(C)[nH]c(C(C)(N)CC)nc1=O.Cl (stereo not drawn),22.39%
16,CC(=O)N1CC[C@H](c2nnc(Cc3c[nH]c4ccccc34)o2)C1,-6.086%
17,CC(C)(C)c1cc(NC(=O)CN2CCCC(Cn3cncn3)C2)on1 (stereo not drawn),1.148%
18,Cc1ncsc1CCN1CCC(N(C)Cc2ncc(C(C)C)o2)C1 (stereo not drawn),-3.966%
19,Cc1nc(C)c2c(n1)CCN(Cc1ccsc1)CC2,5.852%
20,CCCn1nc(C)c(CN(CCN(C)C)Cc2ccccn2)c1C,95.65%
21,Cn1nc2c(cc1=O)CN(CCc1nc3ccccc3c(=O)[nH]1)CC2,5.907%
